# Several values for one entry are separate records, joined by “and”; a condition that tells them apart may be missing. Equal values may be shown once. Compounds without any hit were thinned out: in the full panel of roughly 83,000, 20% have a hit.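 Cell lines were cultured in 96-well plates, exposed to a single compound concentration, and assessed for percent growth 48 hours later.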 Activity calls are given as the source filed them. How the source made its calls: active means growth percent below 10; inactive means the rest.
# System: MDA-MB-468 breast
# Test: NCI-60 one-dose screen, 48 h (100 = growth as untreated, 0 = no growth, -100 = all killed)
# Conditions: 10 µM unless noted
row,SMILES,growth
1,N/C(=N/N=C/c1ccccc1)N/N=C\c1ccccc1,-15.7% (active)
2,COC(=O)[C@H](C)NC(=O)c1ccc(NC(=O)c2[nH]c(C)c(Cl)c2Cl)c(OCCN)c1,107% (inactive)
3,Cc1cc(-c2ccc(N=Nc3c(C)nn(-c4ccc(S(=O)(=O)O)cc4)c3O)c(C)c2)ccc1N=Nc1ccc(O)c(C(=O)O)c1,113% (inactive)
4,COc1cc(C2CC(c3ccc(C)cc3)=NN2C=O)ccc1OCCN(C)C (stereo not drawn),93.1% (inactive)
5,O=C(CCCCl)NNc1nccc(Nc2ccc(S(=O)(=O)Nc3ccncc3)cc2)n1,116% (inactive)
6,CCn1c(=S)[nH]c2c(=O)n(C)c(=O)n(C)c21,100% (inactive)
7,Cc1nc2sc(C(=O)Nc3ccccn3)c(N)c2cc1C(C)O (stereo not drawn),38.4% (inactive)
8,Nc1nc(N)c2c(n1)NC(c1sc(Cl)nc1Cl)CC(c1ccc3c(c1)OCO3)=N2 (stereo not drawn),-13.3% (active)
9,C#CCNC(=O)[C@H](Cc1ccccc1)NC(=O)[C@]12CC[C@@H](C(=C)C)[C@@H]1[C@H]1CC[C@@H]3[C@@]4(C)Cc5c([nH]c6ccccc56)C(C)(C)[C@@H]4CC[C@@]3(C)[C@]1(C)CC2,97.9% (inactive)
10,C(=C\c1ccccc1)/CN1CCN(C(c2ccccc2)c2ccccc2)CC1,89.6% (inactive)
11,O=C(NCc1ccc2c(c1)OCO2)NCC1CCCC(CNC(=O)NCc2ccc3c(c2)OCO3)C1 (stereo not drawn),104% (inactive)
12,CC1Cc2cc(F)ccc2-n2cccc21 (stereo not drawn),136% (inactive)
13,O=C(O)c1cc(=O)[nH]c(=O)[nH]1,97.9% (inactive) and 80.6% (inactive)
